Unmarked numbers belong to inactive results. The list shows a part of the results. Activity calls are given as the source filed them.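 Rule for the calls, unless noted: active = mean inhibition over 43.08%, the solvent-only control mean plus 3 SD; inactive = the rest.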

For assay [1], the target named is Nuclear receptor coactivator 3 (Homo sapiens) (UniProt Q9Y6Q9). Briefly: NCOA3 GAL4-fusion reporter inhibition – cell-based, luminescence, quadruplicate, confirmation (AID 588792).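 Note: 0% = DMSO treated cells and 100% = gossypol at 36 µM.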 Particulars: HEK293 GAL4-SRC3 luciferase reporter, at 3.6 µM, hits give high values.
The subject of assay [2] is transactivating tegument protein VP16 (Human herpesvirus 1), Gal4-VP16 luciferase reporter. Briefly: repression of VP16-driven luciferase reporter – cell-based, luminescence, high throughput, counter-screen for SRC3 inhibitor project (AID 588794; in the data active = inhibition above about 30%). To be noted: mammalian cells, at 3.6 µM, hits give high values. For orientation: A reporter such as luciferase makes a cellular process visible.

Assay [3] can be described thus: StAR promoter reporter inhibitors, counter-screen for LRH-1 inverse agonist project, cell-based, luminescence, high throughput (AID 651611; in the data active = inhibition above about 28%). Particulars: StAR promoter luciferase reporter counterscreen, at 3.6 µM, hits give high values.
Assay [4] addresses Nuclear receptor subfamily 5 group A member 2 (Homo sapiens) (UniProt O00482). Briefly: NR5A2 activity suppression in reporter cells – cell-based, luminescence, confirmation (AID 651613; in the data active = inhibition above about 42%;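 note: HEK293T cells co-transfected with LRH-1 and StAR promoter luciferase reporter; 0% = vehicle wells and 100% = parental cells lacking receptor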). To be noted: cell-based LRH-1 luciferase reporter, inverse agonism; at 3.6 µM; hits give high values.
For assay [5], the target named is Steroidogenic factor 1 (Homo sapiens) (UniProt Q13285). As to the kind of experiment: inverse agonism at SF1 nuclear receptor – cell-based, luminescence, high throughput, counter-screen for LRH-1 inverse agonist project (AID 651614; in the data active = inhibition above about 44%;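 note: cells cotransfected with StAR promoter reporter and SF1 expression vector; 0% = vehicle on cells with receptor and 100% = vehicle on cells lacking receptor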). To be noted: cell-based SF1 luciferase reporter, at 3.6 µM, hits give high values.
A short description of assay [6]: compounds suppressing VP16-driven luciferase signal – cell-based, luminescence, high throughput, counter-screen for LRH-1 inverse agonist project (AID 651615; in the data active = inhibition above about 33%). Particulars: Gal4-VP16 luciferase reporter cells, at 3.6 µM, hits give high values. (In general: Counterscreens check selectivity or assay interference.)
Assay [7] deals with Nuclear receptor coactivator 1 (Homo sapiens) (UniProt Q15788). Briefly: NCOA1 GAL4-fusion reporter inhibition – cell-based, luminescence, quadruplicate, confirmation (AID 588820;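 active = mean inhibition above 46.68%, the untreated control wells mean plus 3 SD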;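 note: 0% = DMSO wells and 100% = gossypol 36 µM treated wells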). To be noted: HEK293 GAL4-SRC1 luciferase reporter, at 3.6 µM, hits give high values.
A short description of assay [8]: repression of VP16-driven luciferase reporter – cell-based, luminescence, high throughput, counter-screen for SRC1 inhibitor project (AID 588824; in the data active = inhibition above about 25%). Particulars: cell-based VP16 transactivation luciferase luminescence; at 3.6 µM; hits give high values.
For assay [9], the system named is transactivating tegument protein VP16 (Human herpesvirus 1). As to the kind of experiment: compounds suppressing VP16-driven luciferase signal – cell-based, luminescence, single concentration, counter-screen for SRC2 inhibitor project (AID 652007; in the data active = inhibition above about 36%). Particulars: cell-based VP16 transactivation luciferase reporter, at 8.9 µM, hits give high values.
Assay [10] concerns the target Nuclear receptor coactivator 2 (Homo sapiens) (UniProt Q15596). As to the kind of experiment: inhibition of GAL4-SRC2 driven luciferase expression – cell-based, luminescence, HEK293, triplicate, confirmation (AID 652008;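 active = mean inhibition above 46.5%, the solvent-only control mean plus 3 SD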;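 note: 0% = DMSO-treated cells and 100% = Gossypol at 36 µM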). Particulars: HEK293 GAL4-SRC2 luciferase reporter, at 8.9 µM, hits give high values.
Assay [11] is described as follows: VP16-driven transactivation reporter suppression – cell-based, luminescence, HEK293, counter-screen for COUP-TFII antagonist project (AID 687007; in the data active = inhibition above about 13%). To be noted: HEK293 Gal4-VP16 luciferase reporter, at 8.5 µM, hits give high values.
The target of assay [12] is COUP transcription factor 2 (Homo sapiens) (UniProt P24468). Briefly: retest of COUP-TFII reporter suppressors – cell-based, luciferase reporter, HEK293, triplicate, confirmation (AID 687008;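 active = mean inhibition over three repeats above a set limit taken from the earlier primary screen, cut at about 38% in these data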;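 note: 100% = cells given the luciferase reporter alone without the COUP-TF2 vector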). To be noted: HEK293 NGFI-A luciferase reporter, luminescence; at 8.5 µM; hits give high values.
Chain of COUP transcription factor 2 (Homo sapiens) (P24468 whole entry, looked up): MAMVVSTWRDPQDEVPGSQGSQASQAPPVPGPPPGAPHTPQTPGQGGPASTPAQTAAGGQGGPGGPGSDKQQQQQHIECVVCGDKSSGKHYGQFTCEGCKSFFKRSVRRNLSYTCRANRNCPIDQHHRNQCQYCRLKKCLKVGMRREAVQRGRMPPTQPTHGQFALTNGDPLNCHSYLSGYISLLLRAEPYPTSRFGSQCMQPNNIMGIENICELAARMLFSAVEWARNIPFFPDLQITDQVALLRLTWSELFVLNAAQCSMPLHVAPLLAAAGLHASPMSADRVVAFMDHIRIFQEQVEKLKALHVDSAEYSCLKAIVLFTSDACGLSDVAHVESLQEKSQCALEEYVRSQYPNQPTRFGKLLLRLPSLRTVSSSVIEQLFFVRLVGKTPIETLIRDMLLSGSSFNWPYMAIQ

Chain of Nuclear receptor coactivator 3 (Homo sapiens) (Q9Y6Q9 whole entry, looked up, the tested form may be a part): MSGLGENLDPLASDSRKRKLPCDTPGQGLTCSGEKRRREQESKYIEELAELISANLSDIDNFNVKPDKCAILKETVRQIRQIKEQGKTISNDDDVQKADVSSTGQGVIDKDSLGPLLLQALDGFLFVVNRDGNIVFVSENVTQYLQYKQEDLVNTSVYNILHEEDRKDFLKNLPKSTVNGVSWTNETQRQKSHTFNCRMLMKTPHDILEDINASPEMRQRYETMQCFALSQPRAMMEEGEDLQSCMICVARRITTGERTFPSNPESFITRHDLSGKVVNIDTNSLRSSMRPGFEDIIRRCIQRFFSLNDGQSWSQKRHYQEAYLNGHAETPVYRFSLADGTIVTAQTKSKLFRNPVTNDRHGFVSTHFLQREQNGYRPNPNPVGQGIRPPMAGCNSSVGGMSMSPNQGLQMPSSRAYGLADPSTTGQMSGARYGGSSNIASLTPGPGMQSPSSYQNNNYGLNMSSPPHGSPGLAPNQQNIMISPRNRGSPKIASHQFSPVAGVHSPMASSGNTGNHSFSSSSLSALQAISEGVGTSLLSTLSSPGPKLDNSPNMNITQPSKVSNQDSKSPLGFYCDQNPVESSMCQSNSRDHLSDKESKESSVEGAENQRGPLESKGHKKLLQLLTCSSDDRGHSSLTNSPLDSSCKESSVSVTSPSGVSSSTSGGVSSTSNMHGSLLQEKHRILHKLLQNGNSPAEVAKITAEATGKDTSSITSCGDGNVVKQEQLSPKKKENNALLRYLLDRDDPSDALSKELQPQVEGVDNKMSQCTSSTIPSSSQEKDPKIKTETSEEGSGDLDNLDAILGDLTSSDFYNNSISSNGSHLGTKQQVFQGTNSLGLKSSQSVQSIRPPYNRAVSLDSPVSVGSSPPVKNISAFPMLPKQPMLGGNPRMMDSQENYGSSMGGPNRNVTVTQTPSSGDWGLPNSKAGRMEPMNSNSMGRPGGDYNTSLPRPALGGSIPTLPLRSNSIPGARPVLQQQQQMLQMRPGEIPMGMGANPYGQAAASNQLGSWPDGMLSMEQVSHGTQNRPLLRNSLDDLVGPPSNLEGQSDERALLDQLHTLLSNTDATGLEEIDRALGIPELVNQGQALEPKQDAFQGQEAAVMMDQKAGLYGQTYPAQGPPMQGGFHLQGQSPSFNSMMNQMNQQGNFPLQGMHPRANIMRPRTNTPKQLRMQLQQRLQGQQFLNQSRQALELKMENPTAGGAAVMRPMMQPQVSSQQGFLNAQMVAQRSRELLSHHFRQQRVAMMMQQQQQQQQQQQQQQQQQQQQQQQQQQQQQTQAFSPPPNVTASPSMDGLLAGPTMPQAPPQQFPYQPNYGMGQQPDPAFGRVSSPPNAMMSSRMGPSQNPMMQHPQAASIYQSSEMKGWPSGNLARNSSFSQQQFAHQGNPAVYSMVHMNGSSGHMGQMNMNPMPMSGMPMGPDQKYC
Chain of Nuclear receptor subfamily 5 group A member 2 (Homo sapiens) (O00482 whole entry, looked up): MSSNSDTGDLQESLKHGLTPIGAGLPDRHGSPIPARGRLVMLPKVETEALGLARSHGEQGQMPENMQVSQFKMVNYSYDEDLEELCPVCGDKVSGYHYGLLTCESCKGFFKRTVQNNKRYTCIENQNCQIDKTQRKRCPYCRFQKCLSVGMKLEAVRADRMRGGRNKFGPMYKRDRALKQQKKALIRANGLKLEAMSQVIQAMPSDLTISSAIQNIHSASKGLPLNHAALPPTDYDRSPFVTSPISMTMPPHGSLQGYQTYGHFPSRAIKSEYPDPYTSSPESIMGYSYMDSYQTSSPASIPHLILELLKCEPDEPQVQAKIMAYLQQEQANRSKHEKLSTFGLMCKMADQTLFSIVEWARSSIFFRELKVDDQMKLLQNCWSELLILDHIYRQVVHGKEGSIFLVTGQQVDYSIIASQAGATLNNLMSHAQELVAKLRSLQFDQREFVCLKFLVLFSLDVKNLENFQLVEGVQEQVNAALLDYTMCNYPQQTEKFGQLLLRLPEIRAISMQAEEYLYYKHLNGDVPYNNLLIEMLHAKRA
Chain of Steroidogenic factor 1 (Homo sapiens) (Q13285 whole entry, looked up, the tested form may be a part): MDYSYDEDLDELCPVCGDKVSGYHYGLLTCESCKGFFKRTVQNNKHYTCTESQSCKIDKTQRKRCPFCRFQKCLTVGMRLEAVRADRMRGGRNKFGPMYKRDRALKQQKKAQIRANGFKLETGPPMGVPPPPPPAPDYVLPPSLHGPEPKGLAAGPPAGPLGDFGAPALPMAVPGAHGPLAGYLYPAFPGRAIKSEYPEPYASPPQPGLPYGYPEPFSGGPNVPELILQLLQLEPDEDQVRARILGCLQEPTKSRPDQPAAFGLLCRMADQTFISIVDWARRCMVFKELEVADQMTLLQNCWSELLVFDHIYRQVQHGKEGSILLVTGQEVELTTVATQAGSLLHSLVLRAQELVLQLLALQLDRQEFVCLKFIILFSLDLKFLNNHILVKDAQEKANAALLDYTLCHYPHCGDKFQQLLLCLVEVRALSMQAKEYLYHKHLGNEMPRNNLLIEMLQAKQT
Chain of Nuclear receptor coactivator 2 (Homo sapiens) (Q15596 whole entry, looked up, the tested form may be a part): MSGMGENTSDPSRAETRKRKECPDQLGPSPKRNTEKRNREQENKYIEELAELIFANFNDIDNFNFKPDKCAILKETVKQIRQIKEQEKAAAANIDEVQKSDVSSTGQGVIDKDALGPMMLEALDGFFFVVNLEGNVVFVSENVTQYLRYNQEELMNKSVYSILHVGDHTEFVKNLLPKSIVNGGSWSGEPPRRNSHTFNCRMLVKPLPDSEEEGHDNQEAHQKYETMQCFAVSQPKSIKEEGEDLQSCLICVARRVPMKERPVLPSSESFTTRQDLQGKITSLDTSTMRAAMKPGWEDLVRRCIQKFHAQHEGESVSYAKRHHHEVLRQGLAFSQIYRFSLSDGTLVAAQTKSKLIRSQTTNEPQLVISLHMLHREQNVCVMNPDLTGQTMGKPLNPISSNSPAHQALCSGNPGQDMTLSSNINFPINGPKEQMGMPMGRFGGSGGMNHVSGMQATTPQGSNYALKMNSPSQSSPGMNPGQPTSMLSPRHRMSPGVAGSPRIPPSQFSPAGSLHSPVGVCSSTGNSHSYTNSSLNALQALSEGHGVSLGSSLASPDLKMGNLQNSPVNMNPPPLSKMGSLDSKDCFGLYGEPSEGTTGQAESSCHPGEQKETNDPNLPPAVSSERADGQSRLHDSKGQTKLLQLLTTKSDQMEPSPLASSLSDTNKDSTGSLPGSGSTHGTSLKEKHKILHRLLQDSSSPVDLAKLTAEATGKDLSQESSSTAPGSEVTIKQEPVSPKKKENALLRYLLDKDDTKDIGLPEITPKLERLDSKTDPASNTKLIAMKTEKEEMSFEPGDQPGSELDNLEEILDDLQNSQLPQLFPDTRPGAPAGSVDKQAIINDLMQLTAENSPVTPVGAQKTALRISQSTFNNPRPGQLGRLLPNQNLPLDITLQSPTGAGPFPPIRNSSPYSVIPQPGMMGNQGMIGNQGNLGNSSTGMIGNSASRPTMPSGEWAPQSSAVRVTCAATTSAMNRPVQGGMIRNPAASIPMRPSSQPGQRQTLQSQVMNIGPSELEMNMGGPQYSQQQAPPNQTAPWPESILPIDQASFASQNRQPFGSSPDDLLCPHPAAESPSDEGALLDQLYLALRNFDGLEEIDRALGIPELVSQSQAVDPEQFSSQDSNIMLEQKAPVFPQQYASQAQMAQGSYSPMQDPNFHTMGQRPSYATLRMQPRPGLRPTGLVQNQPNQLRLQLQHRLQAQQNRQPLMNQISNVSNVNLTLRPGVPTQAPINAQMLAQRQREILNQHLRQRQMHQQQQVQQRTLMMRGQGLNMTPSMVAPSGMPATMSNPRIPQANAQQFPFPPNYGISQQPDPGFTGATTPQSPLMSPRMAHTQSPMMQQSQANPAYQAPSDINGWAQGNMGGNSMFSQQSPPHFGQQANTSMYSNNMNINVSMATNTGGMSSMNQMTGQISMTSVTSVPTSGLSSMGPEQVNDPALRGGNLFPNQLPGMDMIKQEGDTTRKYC

For `Cc1nnsc1S(=O)c1ccc(Cl)c(Cl)c1` (stereo not drawn), the inhibition was 34.3% in assay [1]; 9.36% in assay [2]; 25.5% in [3]; 64.4% (active) in [4]; 66.4% (active) in assay [5]; 20.8% in assay [6].

As to `N=c1c2c(n(Cc3ccccc3)c3c1CCC3)CCC2`, the inhibition in assay [1] was 19.5%; in assay [2] it was 44.1% (active); in assay [3], 37.3% (active); in [4], 79.2% (active); in [5], 72.9% (active); in assay [6] it was 62.4% (active).

Regarding `CCOc1ccc(-n2c(-c3ccc(Br)cc3)c[n+]3c2CCCCC3)cc1`, the inhibition in assay [1] was 26.1%; in [2], 24.1%; in assay [3], 22.8%; in assay [4] it was 104% (active); in assay [5], 60.1% (active); in assay [6], 67.5% (active).

On to `O=C(CN1C(=O)c2ccccc2S1(=O)=O)N1CCc2ccccc21`, for which the inhibition was 60.5% (active) in assay [1]; 60.9% (active) in assay [2]; 40.8% in assay [7]; 65.1% (active) in assay [8]; 65.5% (active) in [9]; 85.9% (active) in assay [10]. Besides, the inhibition is 65.9% (active) in assay [11] and 74.9% (active) in assay [12].

Regarding `CCOC(=O)c1sc(N(Cc2ccccc2)C(=O)COC(=O)c2ccc(O)cc2)nc1C`, the inhibition is 69.3% (active) in [1]; 37.4% (active) in assay [2]; -92.1% in assay [3]; 55.2% (active) in assay [4]; 61.2% (active) in [5]; 37.1% (active) in assay [6].

`C[n+]1c2n(c3ccccc31)N=C(c1cc(C(C)(C)C)c(O)c(C(C)(C)C)c1)CS2`: the inhibition in assay [1] is 81.1% (active); in [2], 84.6% (active); in assay [3], 81.7% (active); in assay [4], 106% (active); in assay [5] it was 95% (active); in assay [6], 90% (active).

In the case of `CCCCCc1ccc(OCCCC[n+]2ccccc2)c(CCCCC)c1`, the inhibition is 20.9% in assay [1]; 20.9% in [2]; 3.96% in assay [3]; 41.8% (active) in assay [4]; 37.9% in assay [5]; 42.3% (active) in [6].

Regarding `Cc1cc(Br)c(OCc2ccc(C(=O)N/N=C/c3ccc[nH]3)cc2)c(Br)c1`, the inhibition in assay [1] was 51.8% (active); in assay [2], 71.7% (active); in assay [3] it was 76.5% (active); in assay [4] it was 101% (active); in assay [5], 88.5% (active); in assay [6], 85.5% (active).

Consider `Cc1cc(C)cc(NC(=O)c2ccc([N+](=O)[O-])o2)c1`, for which the inhibition in assay [1] was 22.4%; in [2] it was 2.31%; in assay [3], 53% (active); in assay [4], 76.3% (active); in assay [5], 74.7% (active); in assay [6] it was 20%.

On to `CCN1/C(=C\c2ccc3cc(C)ccc3[n+]2CC)Sc2cc(C)c(C)cc21`, for which the inhibition in [1] is 34.9%; in [2], 57.5% (active); in [3], 32.8% (active); in [4] it was 82.5% (active); in [5] it was 72.8% (active); in [6], 65.6% (active).

Take `O=C(Nc1ccc(F)cc1)Nc1cc(OCC(F)(F)F)cc(OCC(F)(F)F)c1`: the inhibition was 17% in [1]; 29.6% (active) in assay [2]; 53.8% (active) in assay [3]; 98.5% (active) in assay [4]; 75.6% (active) in [5]; 78% (active) in assay [6].

For `COc1cccc(CNc2nc3cc(-c4cnn(Cc5ccccc5)c4)sc3c(=O)n2C)c1`, the inhibition in assay [1] was 6.76%; in [2], 30.1% (active); in [3] it was 32.4% (active); in [4] it was 47.3% (active); in assay [5], 52% (active); in [6] it was 46.9% (active).

Consider `Cc1ccc(OCCN2CCN(c3ncnc4sc(C)c(C)c34)CC2)cc1`, for which the inhibition in assay [1] was 4.63%; in [2], 39.1% (active); in assay [3], 34.8% (active); in [4], 56.1% (active); in assay [5], 61.3% (active); in assay [6] it was 53.9% (active).

Consider `c1ccc(CCNc2nc(-c3ccccn3)nc3ccccc23)cc1`, for which the inhibition was 22.7% in assay [1]; 41% (active) in assay [2]; 58.5% (active) in assay [3]; 91.9% (active) in assay [4]; 82.7% (active) in assay [5]; 69.1% (active) in assay [6].

For the compound `CCCCCCCCCCCCCCCCn1cc[n+](C)c1`, the inhibition was 5.39% in assay [1]; 31.6% (active) in assay [2]; 36% (active) in [3]; 65.5% (active) in [4]; 70.5% (active) in [5]; 64.4% (active) in assay [6].

Regarding `CN(CCOc1ccc(Cl)cc1)C(=O)c1cccc(S(=O)(=O)N2CCN(c3ccc(F)cc3)CC2)c1`, the inhibition in assay [1] is 24.4%; in assay [2], 41.2% (active); in [3], 24.3%; in [4], 60.9% (active); in [5], 63.8% (active); in assay [6], 53.2% (active).

On to `Cc1cc(C(=O)NC2CCCc3c2cnn3-c2ccc(C)c(C)c2)n(C)n1` (stereo not drawn), for which the inhibition in assay [1] is 21.1%; in assay [2] it was 52.5% (active); in assay [3], 33.4% (active); in assay [4], 62% (active); in assay [5] it was 57.4% (active); in assay [6] it was 67.1% (active).

Consider `Cc1ncc(CO)c(/C=N/NC(=O)c2cc3c(s2)CCCC3)c1O`, for which the inhibition in assay [1] was 40.9%; in assay [2], 27.7%; in assay [3] it was 76.8% (active); in [4] it was 94.7% (active); in [5], 77.2% (active); in assay [6], 82.6% (active).

For the compound `O=S(=O)(NCC1CCCO1)c1ccc(-c2ccc(S(=O)(=O)NCC3CCCO3)cc2)cc1` (stereo not drawn), the inhibition is 9.93% in assay [1]; 41.9% (active) in [2]; 24.6% in assay [3]; 69.5% (active) in assay [4]; 61.2% (active) in [5]; 56.7% (active) in [6].

For `CCC(C)Nc1nc(-c2ccccn2)nc2ccccc12` (stereo not drawn), the inhibition is 3.88% in assay [1]; 11.9% in [2]; 45.6% (active) in assay [3]; 67.2% (active) in [4]; 78.3% (active) in assay [5]; 42.9% (active) in [6].

On to `CCCCC(=O)NC(c1ccc(OC)cc1)c1ccc2cccnc2c1O` (stereo not drawn), for which the inhibition in assay [1] was 28.5%; in [2] it was 14.8%; in assay [3], 8.78%; in [4] it was 17.3%; in [5], 18.6%; in assay [6], 27%.

One may read the inhibition as the drop in the measured response relative to a control, in per cent.

The record behind these values is PubChem BioAssay.
